Screens: PubChem BioAssay, Broad Institute
LMP1 NFkB inh: inhibitors of Epstein-Barr LMP1-induced NF-kappaB reporter; LMP1-induced NF-kappaB luciferase reporter cells, luminescence; actives 0.69% (n = 350,000); inhibition, % at 12.5 µM; in the data active means inhibition above about 41%;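 further: 0% = neutral control wells and 100% = reference inhibitor control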
Shn3 inh set2: inhibitors of Schnurri-3 3'UTR reporter in osteoblasts. actives 0.52% (n = 360,000). inhibition, % at 12.5 µM. Clone20 osteoblast Shn3 3'UTR firefly luciferase, 24 h;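 active means mean inhibition of at least 75% with every replicate also reaching 75%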;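 further: 0% = median of neutral control wells and 100% = pilot-screen positive control compound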
PAX8 reporter: inhibitors of PAX8 transcriptional activity in RMG-I cells; RMG-I TPO-luciferase reporter, SteadyGlo, 24 h; inhibition, % at 12.6 µM; actives 1.2% (n = 360,000); AID 652154;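 active means mean replicate inhibition at least 60% with every replicate also reaching 60%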;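 further: luciferase light reporting Pax8 driven TPO promoter activity; plate controls were median of neutral control wells for no effect and mitoxantrone controls for full effect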
HIV Env fusion: blocks HIV Env-driven cell-cell fusion | AID 651610 | inhibition, % at 12.3 µM | HeLa-JRFL Env/CEM21 cell fusion, luciferase | actives 1.1% (n = 360,000);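 active means mean replicate inhibition score of at least 50 and every replicate individually at or above 50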;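 further: 0% = plate neutral controls and 100% = maraviroc near 300 nM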
Glyco luc inh: blocks N-linked glycosylation in D54 reporter cells | D54 ERlucT glycosylation luciferase reporter, 24 h; percent of 100 nM tunicamycin response | reporter increase, % at 12.5 µM | actives 0.23% (n = 360,000);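 active means mean luciferase reporter signal, scaled so untreated is 0 and the glycosylation-blocking control 100, at or above a set limit in every replicate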;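 further: luciferase carries N-glycosylation sites so blocking glycosylation raises the light; 0% = median of neutral control wells and 100% = median of 100 nM tunicamycin wells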
NSD2 HMT inh: blocks human histone methyltransferase NSD2; O96028; NSD2 peptide methylation, AlphaScreen, 120 min; inhibition, % at 12.5 µM; actives 0.54% (n = 310,000); AID 743445; in the data active means inhibition above about 50%
Target sequence (O96028 whole entry, looked up): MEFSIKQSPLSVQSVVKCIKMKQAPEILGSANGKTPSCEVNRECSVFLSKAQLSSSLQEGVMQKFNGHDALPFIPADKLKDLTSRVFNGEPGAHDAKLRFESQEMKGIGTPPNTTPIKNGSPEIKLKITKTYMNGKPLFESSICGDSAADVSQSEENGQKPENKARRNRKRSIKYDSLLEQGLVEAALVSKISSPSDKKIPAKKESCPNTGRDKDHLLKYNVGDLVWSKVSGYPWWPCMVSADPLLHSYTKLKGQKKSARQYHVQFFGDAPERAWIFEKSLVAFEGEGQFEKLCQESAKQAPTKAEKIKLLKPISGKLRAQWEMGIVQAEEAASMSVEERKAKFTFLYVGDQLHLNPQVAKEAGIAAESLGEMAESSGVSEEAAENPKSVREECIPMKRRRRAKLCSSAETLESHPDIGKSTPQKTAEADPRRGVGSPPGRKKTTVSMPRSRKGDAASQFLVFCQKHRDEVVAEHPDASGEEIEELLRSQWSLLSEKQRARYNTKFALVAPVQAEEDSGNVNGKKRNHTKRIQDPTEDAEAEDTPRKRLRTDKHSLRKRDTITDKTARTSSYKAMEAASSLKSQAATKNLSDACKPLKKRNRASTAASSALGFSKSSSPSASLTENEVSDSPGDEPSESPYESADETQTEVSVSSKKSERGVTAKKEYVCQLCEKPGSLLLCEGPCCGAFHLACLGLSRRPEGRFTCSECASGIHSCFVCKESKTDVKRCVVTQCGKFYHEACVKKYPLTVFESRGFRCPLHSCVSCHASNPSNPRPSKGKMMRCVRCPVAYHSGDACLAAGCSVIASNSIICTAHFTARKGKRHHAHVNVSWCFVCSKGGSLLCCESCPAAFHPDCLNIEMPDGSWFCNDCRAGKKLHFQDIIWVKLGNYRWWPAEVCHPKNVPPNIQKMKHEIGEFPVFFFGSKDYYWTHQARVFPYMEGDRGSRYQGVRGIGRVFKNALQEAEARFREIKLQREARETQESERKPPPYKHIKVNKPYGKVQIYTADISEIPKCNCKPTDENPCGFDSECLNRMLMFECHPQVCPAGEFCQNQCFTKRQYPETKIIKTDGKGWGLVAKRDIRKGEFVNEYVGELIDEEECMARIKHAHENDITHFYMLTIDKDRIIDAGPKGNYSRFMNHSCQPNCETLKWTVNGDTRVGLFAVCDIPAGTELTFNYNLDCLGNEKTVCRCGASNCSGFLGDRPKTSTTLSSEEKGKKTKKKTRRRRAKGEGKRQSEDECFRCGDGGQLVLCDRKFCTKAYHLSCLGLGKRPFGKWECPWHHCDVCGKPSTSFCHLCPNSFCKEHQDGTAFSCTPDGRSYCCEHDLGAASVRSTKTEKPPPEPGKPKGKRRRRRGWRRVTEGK
* = called active by the depositor; . = not tested or not shown; [ ] = dose if it differs, or a comment. Shown are actives, neighbours in structure and some others; about 2.8% of the full set was active somewhere.

SMILES	LMP1 NFkB inh	Shn3 inh set2	PAX8 reporter	HIV Env fusion	Glyco luc inh	NSD2 HMT inh
O=C1C=CC(=C(c2ccc(O)cc2)c2ccc(O)cc2)C=C1	-45	-23	106*	27	3	40
C=C(C)c1cccc(C(C)(C)NC(=O)Nc2ncccn2)c1	-4	2	.	-47	1	.
C[C@@H]1CN([C@H](C)CO)C(=O)Cc2cc(NC(=O)Cn3cnnn3)ccc2O[C@@H]1CN(C)Cc1ccncc1	.	.	8	.	.	.
O=C(Nc1ccc(F)cc1)N1CCCCN2[C@@H](CO)[C@H](c3ccc(C#Cc4ccccc4)cc3)[C@@H]2C1	.	.	70*	.	.	.
Cc1nc2ncccn2c1-c1csc(Nc2ccccc2)n1	40*	-2	-5	6	9	3
CN1C(=O)c2cc(NC(=O)c3cscn3)ccc2OC[C@@H]2O[C@@H](CC(=O)N3CCOCC3)CC[C@@H]21	.	.	1	7[16.7 µM]	.	.
Cc1ccc(-n2nc(C)c(NC(=O)CCl)c2C)cc1	-67	-46	6	-127	55*	0
C[C@@H]1CCCCO[C@H](CN(C)C(=O)CCCN(C)C)[C@H](C)CN([C@H](C)CO)C(=O)c2cc(NC(=O)C3CCCCC3)ccc2O1	.	.	.	9[16.7 µM]	.	.
Cc1noc(C)c1NC(=O)Nc1ccc2c(c1)CC(=O)N([C@H](C)CO)C[C@H](C)[C@H](CN(C)C(=O)Nc1c(C)noc1C)O2	.	.	-19	-1[16.7 µM]	.	.
COc1ccc(N2C(=O)C(=O)/C(=C(/O)c3ccc(C)cc3)C2c2cccnc2)cc1 (stereo not drawn)	44*	-29	12	-13	1	1
O=C(NCc1ccc(F)cc1)c1cccc2c1C(=O)c1ccc(Cl)cc1S2(=O)=O	.	.	-2	-16	.	.
CCS(=O)(=O)c1ncc(Cl)c(C(=O)Nc2ccc(S(=O)(=O)N3CCCC(C)C3)cc2)n1 (stereo not drawn)	21	98*	102*	57*	-25	2
O=C(Nc1ccccc1)Nc1ncc([N+](=O)[O-])s1	-10	19	85*	38	-16	14
C[C@@H]1CN([C@@H](C)CO)C(=O)c2cc(NC(=O)c3ccccc3)ccc2O[C@@H](C)CCCCO[C@H]1CN(C)Cc1ccncc1	.	.	-3	-12[16.7 µM]	.	.
O=C(C[C@H]1C=C[C@@H](NC(=O)Nc2ccccc2F)[C@H](CO)O1)NCc1ccc(F)cc1	.	.	4	3[16.7 µM]	.	.
O=C(/C=C/c1ccc([N+](=O)[O-])cc1)NCCOc1ccc(F)cc1	-2	1	9	23	0	3
C[C@@H]1CN([C@H](C)CO)C(=O)c2cccc(NS(=O)(=O)c3ccc(F)cc3)c2O[C@@H]1CN(C)C(=O)Nc1ccccc1	.	.	.	4[16.7 µM]	.	.
Nc1c(C(=O)N2CCOCC2)sc2nc3c(cc12)CCCC3	56*	47	71*	20	-24	23
COc1cc(F)ccc1-c1csc(C(NC(C)=O)c2ccc(F)c(F)c2)n1 (stereo not drawn)	.	-7	-2	-51	42*	-1
Cc1cccc(Nc2nc(N)nc(CCl)n2)c1	-27	7	90*	-25	11	6
CSc1ccccc1OCc1cc(C(=O)N2CCCC(C)C2)no1 (stereo not drawn)	-30	2	-232	-102	-2	5
CCCC(O)(CCC)C(=O)NN(C(=O)OC)c1ccccc1	8	-13	4	-12	2	-2
COCCn1c(SCC(=O)Nc2cc(C)on2)nc2c([nH]c3ccccc32)c1=O	-6	4	11	59*	-1	0
C[C@H](CO)N1C[C@H](C)[C@H](CN(C)C(=O)NC2CCCCC2)Oc2ccc(NC(=O)Cc3cn(C)c4ccccc34)cc2CC1=O	.	.	14	.	.	.
Cc1cccc2cc(C(=O)CS(=O)(=O)c3ccc(Cl)cc3)c(=O)oc12	.	.	.	.	.	1
SMILES	LMP1 NFkB inh	Shn3 inh set2	PAX8 reporter	HIV Env fusion	Glyco luc inh	NSD2 HMT inh
COc1ccc(NC(=O)N(C)C[C@@H]2Oc3c(NS(=O)(=O)c4ccc(Cl)cc4)cccc3C(=O)N([C@H](C)CO)C[C@@H]2C)cc1	.	.	5	-59[16.7 µM]	.	.
Cc1ccc(SCCNC(=O)c2ccc(C)c(S(=O)(=O)Nc3cccc(C)c3)c2)cc1	13	30	.	.	-7	1
CCCN(C)C[C@H]1OCCCC[C@@H](C)Oc2ccc(NC(=O)c3ccccc3)cc2C(=O)N([C@H](C)CO)C[C@H]1C	.	.	83*	-83[16.7 µM]	.	.
O=C(Nc1ccc(OCC(=O)N2CCOCC2)cc1)c1ccccc1Cl	51*	-44	-13	-18	-4	0
CCc1ccc(-c2cc(C(=O)Nc3c(C)n(C)n(-c4ccccc4)c3=O)c3ccccc3n2)s1	-6	-3	.	.	0	2
CCCCCCCCCCCCCCCC[N+](C)(C)CCl	0	83	106*	-16	-7	.
COc1ccc(/C=N/NC(=O)c2nc(-c3ccccc3)n(-c3ccccc3)n2)c(O)c1	19	91*	43	3	-6	-3
CCOCCCNC(=O)/C(C#N)=C/c1ccc(Cl)c([N+](=O)[O-])c1	58*	0	-3	-36	5	1
CCCN1C[C@@H](C)[C@@H](OC)CN(C)C(=O)c2cc(NC(=O)Nc3c(C)noc3C)ccc2OC[C@H]1C	.	.	-36	.	.	.
C[C@@H]1CN([C@H](C)CO)C(=O)c2cc(C3=CCCCC3)cnc2O[C@H]1CN(C)S(C)(=O)=O	.	.	.	4[16.7 µM]	.	.
CC(C)(C)NC(=O)C[C@H]1C[C@H](C(=O)N2CCCCC2)[C@@]2(CCc3ccccc3)c3[nH]c4ccc(Cl)cc4c3CCN2C1=O	5	19	-4	28	-7	.
COCC(=O)N(C)C[C@H]1Oc2cc(C#Cc3ccccc3)ccc2S(=O)(=O)N([C@H](C)CO)C[C@@H]1C	.	.	.	10[16.7 µM]	.	.
Cc1ccc(C(=O)O/N=C/c2c(C(F)(F)F)nn(C)c2Sc2ccc(Cl)cc2)cc1	15	40	.	.	0	5
Cc1ccc(S(=O)(=O)Nc2ccc3c(c2)C(=O)N([C@H](C)CO)C[C@H](C)[C@@H](CN(C)C(=O)Nc2ccc(C(F)(F)F)cc2)OCCCC[C@H](C)O3)cc1	.	.	41	8[16.7 µM]	.	.
Nc1ccc(-c2cc3ccccc3oc2=O)cc1	58*	77	9	40	-5	-3
